Results published in the supplement of paper PMC8728848.
The entries come from a sample that favours the strongest signals as a whole.

Columns and labels:
Assay in all cases: glycan array binding signal (z-score within array); higher = stronger binding
Details in all cases: glycan notation: IUPAC condensed, linker removed; mutation: W10H
[1] = target: Gal(b1-4)GlcNAc(b1-3)[Fuc(a1-3)GlcNAc(b1-6)]Gal(b1-4)Glc
Outline: (§1)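 From the Consortium for Functional Glycomics database, 3228 arrays were curated, keeping only those whose protein sequence was available. Binding is given as a within-array Z-score averaged across arrays sharing a protein sequence and across linkers. Negative Z-scores can be read as non-binding.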

[2] = target: Gal(b1-4)GlcNAc(b1-6)GalNAc
Outline: as §1

Gal6S(b1-3)GlcNAc6S = target: Gal6S(b1-3)GlcNAc6S
Outline: as §1

Gal6S(b1-4)Glc = target: Gal6S(b1-4)Glc
Outline: as §1

Gal6S(b1-4)GlcNAc = target: Gal6S(b1-4)GlcNAc
Outline: as §1

GalNAc(a1-3)Gal = target: GalNAc(a1-3)Gal
Outline: as §1

GalNAc3S(b1-4)GlcNAc3S = target: GalNAc3S(b1-4)GlcNAc3S
Outline: as §1

[3] = target: GlcA3S(b1-3)Gal(b1-4)GlcNAc(b1-3)Gal(b1-4)Glc
Outline: as §1

[4] = target: Man(a1-2)Man(a1-2)Man(a1-6)[Man(a1-3)]Man
Outline: as §1

[5] = target: Man(a1-2)Man(a1-3)[Man(a1-2)Man(a1-6)]Man
Outline: as §1

[6] = target: Man(a1-2)Man(a1-3)[Man(a1-2)Man(a1-6)]Man(a1-6)[Man(a1-2)Man(a1-2)Man(a1-3)]Man
Outline: as §1

[7] = target: Man(a1-2)Man(a1-3)[Man(a1-2)Man(a1-6)]Man(a1-6)[Man(a1-2)Man(a1-2)Man(a1-3)]Man(b1-4)GlcNAc(b1-4)GlcNAc
Outline: as §1

[8] = target: Man(a1-2)Man(a1-3)[Man(a1-6)]Man(a1-6)[Man(a1-2)Man(a1-3)]Man(b1-4)GlcNAc(b1-4)GlcNAc
Outline: as §1

[9] = target: Man(a1-2)Man(a1-6)[Man(a1-3)]Man(a1-6)[Man(a1-2)Man(a1-2)Man(a1-3)]Man
Outline: as §1

[10] = target: Man(a1-2)Man(a1-6)[Man(a1-3)]Man(a1-6)[Man(a1-2)Man(a1-2)Man(a1-3)]Man(b1-4)GlcNAc(b1-4)GlcNAc
Outline: as §1

Man(a1-3)[Man(a1-6)]Man = target: Man(a1-3)[Man(a1-6)]Man
Outline: as §1

[11] = target: Man(a1-3)[Man(a1-6)]Man(a1-6)[Man(a1-2)Man(a1-3)]Man(b1-4)GlcNAc(b1-4)GlcNAc
Outline: as §1

[12] = target: Man(a1-3)[Man(a1-6)]Man(a1-6)[Man(a1-3)]Man(b1-4)GlcNAc(b1-4)GlcNAc
Outline: as §1

[13] = target: Man(a1-3)[Man(a1-6)]Man(b1-4)GlcNAc(b1-4)GlcNAc
Outline: as §1

[14] = target: Neu5Ac(a2-3)Gal(b1-3)GalNAc(b1-3)Gal(a1-4)Gal(b1-4)Glc
Outline: as §1

[15] = target: Neu5Ac(a2-3)Gal(b1-3)GalNAc(b1-4)Gal(b1-4)Glc
Outline: as §1

[16] = target: Neu5Ac(a2-3)Gal(b1-3)GlcNAc(b1-2)Man(a1-3)[GlcNAc(b1-4)][Neu5Ac(a2-3)Gal(b1-3)GlcNAc(b1-2)Man(a1-6)]Man(b1-4)GlcNAc(b1-4)GlcNAc
Outline: as §1

[17] = target: Neu5Ac(a2-3)Gal(b1-3)GlcNAc(b1-3)GalNAc
Outline: as §1

Neu5Ac(a2-3)Gal(b1-4)Glc = target: Neu5Ac(a2-3)Gal(b1-4)Glc
Outline: as §1

[18] = target: Neu5Ac(a2-3)Gal(b1-4)[Fuc(a1-3)]GlcNAc6S
Outline: as §1

[19] = target: Neu5Ac(a2-6)Gal(b1-4)GlcNAc(b1-3)Gal(b1-4)GlcNAc(b1-3)Gal(b1-4)GlcNAc
Outline: as §1

[20] = target: Neu5Ac(a2-8)Neu5Ac(a2-3)[GalNAc(b1-4)]Gal(b1-4)Glc
Outline: as §1

[21] = target: Neu5Ac(a2-8)Neu5Ac(a2-8)Neu5Ac(a2-8)Neu5Ac(a2-3)[GalNAc(b1-4)]Gal(b1-4)Glc
Outline: as §1

[22] = target: Neu5Gc(b2-6)Gal(b1-4)GlcNAc
Outline: as §1

B1: Banana lectin (Musa acuminata) (protein)
chain: MNGAIKVGAHGGNGGSAFDMGPAYRIISVKIFSGDVVDGVDVTFTYYGKTETRHYGGSGGTPHEIVLQEGEYLVGMAGEVANYHGAVVLGKLGFSTNKKAYGPFGNTGGTPFSLPIAAGKISGFFGRGGKFLDAIGVYLEPLEHHHHHH
glycan array binding signal (z-score) [1]: -0.141
glycan array binding signal (z-score) [2]: -0.163
glycan array binding signal (z-score) (Gal6S(b1-3)GlcNAc6S): -0.174
glycan array binding signal (z-score) (Gal6S(b1-4)Glc): -0.156
glycan array binding signal (z-score) (Gal6S(b1-4)GlcNAc): -0.124
glycan array binding signal (z-score) (GalNAc(a1-3)Gal): -0.158
glycan array binding signal (z-score) (GalNAc3S(b1-4)GlcNAc3S): -0.165
glycan array binding signal (z-score) [3]: -0.164
glycan array binding signal (z-score) [4]: 7.33
glycan array binding signal (z-score) [5]: 2.86
glycan array binding signal (z-score) [6]: 6.5
glycan array binding signal (z-score) [7]: 2.96
glycan array binding signal (z-score) [8]: 9.34
glycan array binding signal (z-score) [9]: 5.18
glycan array binding signal (z-score) [10]: 6.56
glycan array binding signal (z-score) (Man(a1-3)[Man(a1-6)]Man): 2.82
glycan array binding signal (z-score) [11]: 13.5
glycan array binding signal (z-score) [12]: 3.07
glycan array binding signal (z-score) [13]: 6.6
glycan array binding signal (z-score) [14]: -0.167
glycan array binding signal (z-score) [15]: -0.186
glycan array binding signal (z-score) [16]: -0.163
glycan array binding signal (z-score) [17]: -0.169
glycan array binding signal (z-score) (Neu5Ac(a2-3)Gal(b1-4)Glc): -0.159
glycan array binding signal (z-score) [18]: -0.176
glycan array binding signal (z-score) [19]: -0.171
glycan array binding signal (z-score) [20]: -0.146
glycan array binding signal (z-score) [21]: -0.153
glycan array binding signal (z-score) [22]: -0.185
